DENV2 CPE: protects cells from dengue virus 2 cytopathic effect; hit rate 1.7% among 350,000; DENV2-infected cells, cytopathic effect rescue, plate reader; CPE inhibition, % at 9.99 µM; AID 651640; in the data active = CPE inhibition above about 20%, passing the limit was not always enough; inconclusive = no clear call, values can overlap the other calls; tested in BHK-21 cells
PvdQ inh: blocks Pseudomonas aeruginosa PvdQ acylase activity; purified PvdQ acylase, fluorescence plate reader; inhibition, % at 10 µM; hit rate 0.063% among 340,000; AID 488965; in the data active = inhibition above about 30%, passing the limit was not always enough; inconclusive = no clear call, values can overlap the other calls
miR-122 sensor: miR-122 inhibition in Huh7 cells; Huh7 miR-122 Renilla luciferase sensor, 48 h; neutral wells = 0, positive control = 100; activation (reporter increase), % at 12.5 µM; hit rate 0.3% among 340,000;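 active = mean replicate activation score at least 90 and every replicate individually at or above 90; inconclusive = only one of the two criteria met; inactive = neither criterion met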;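 note: higher luciferase means less miR-122 activity so hits act as miR-122 inhibitors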
PGC1a acetyl inh: PGC1a acetylation modulation, inhibitor mode; hit rate 0.17% among 350,000; AID 651687; inhibition, % at 15.6 µM; U2OS PGC1a acetylation, AlphaScreen anti-acetyl-lysine; with virally co-expressed GCN5 acetyltransferase;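 active = every replicate shows inhibition of at least 40%; inconclusive = mean inhibition at least 40% but some replicate below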
C2C12 statin: suppressors of simvastatin-induced myotoxicity in C2C12 myotubes | hit rate 0.78% among 330,000 | rescue of ATP level, % at 7.49 µM | AID 602340 | ATP luminescence, 48 h; scaled: DMSO 0, geranylgeraniol control 100;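 active = mean ATP rescue above about 67%, or every replicate alone reaching that limit, limit read from the data, passing the limit was not always enough; inconclusive = no clear call, values can overlap the other calls; inactive = mean under the limit and some replicate under it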;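 note: myotubes were challenged with 10 µM simvastatin during compound exposure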
Of the large screens only hits and unclear results are named; the others gave an inactive call; ! = repeats disagree. The list is not random: actives were taken first. Their share in the collection is about 2.2%.

CN(C)C(=O)[C@H]1N[C@H]2c3ccc(-c4ccc(F)cc4)c(=O)n3C[C@H]2[C@@H]1CO	none (no result: PvdQ inh, miR-122 sensor, PGC1a acetyl inh)
CCCN1C[C@@H](C)[C@@H](OC)CN(C)C(=O)c2ccc(NC(=O)c3cnccn3)cc2OC[C@H]1C	none (no result: PvdQ inh, miR-122 sensor)
COc1ccccc1S(=O)(=O)Nc1ccc2c(c1)OC[C@@H](C)NC[C@@H](C)[C@@H](OC)CN(C)C2=O	none (no result: PvdQ inh)
O=C(CC(C(=O)O)c1c[nH]c2ccccc12)c1ccccc1 (centres undefined)	PGC1a acetyl inh 81 (no result: C2C12 statin)
Cc1ccc(C(=O)C(C)OC(=O)Cc2c[nH]c3ccccc23)cc1 (centres undefined)	DENV2 CPE 27 (no result: miR-122 sensor, PGC1a acetyl inh)
O=C(NC(C(=O)N1CCCC1C(=O)NC1CCCC1)c1ccccc1)c1cccs1 (centres undefined)	DENV2 CPE 47 (no result: PvdQ inh, miR-122 sensor, PGC1a acetyl inh, C2C12 statin)
C[C@@H]1CN([C@@H](C)CO)C(=O)Cc2cc(NC(=O)Nc3ccc(F)cc3)ccc2O[C@@H]1CN(C)Cc1ccc2c(c1)OCO2	none (no result: PvdQ inh)
C[C@H]1CN([C@@H](C)CO)C(=O)c2cccc(NS(=O)(=O)c3cccs3)c2O[C@@H]1CN(C)Cc1ccc(Oc2ccccc2)cc1	C2C12 statin 83.2 (no result: PvdQ inh)
COc1ccccc1OCCC(=O)OCC(=O)c1c(N)n(C)c(=O)n(C)c1=O	PvdQ inh 32 (no result: PGC1a acetyl inh)
Cc1ccc(S(=O)(=O)Nc2ccc3c(c2)CC(=O)N([C@H](C)CO)C[C@H](C)[C@@H](CN(C)S(=O)(=O)c2ccc(F)cc2)O3)cc1	none (no result: PvdQ inh)
C[C@H]1CN([C@@H](C)CO)C(=O)c2c(c3ccccc3n2C)-c2ccccc2CO[C@@H]1CN(C)Cc1ccc(F)cc1	none (no result: PvdQ inh, miR-122 sensor, PGC1a acetyl inh, C2C12 statin)
Cc1nc(NCc2ccco2)c2c(C)c(C)sc2n1	miR-122 sensor 129, C2C12 statin inconclusive (no result: DENV2 CPE)
CC(C)COc1nc2ccccc2c(=O)n1OCC(=O)O	C2C12 statin 116 (no result: DENV2 CPE)
O=C(NCc1nnc(SCC(=O)N2CCN(c3ccccc3)CC2)o1)c1ccco1	C2C12 statin 93 (no result: DENV2 CPE)
O=C(c1ccc(F)cc1)N1CCCCN2[C@H](C1)[C@H](c1ccc(C#CC3(O)CCCC3)cc1)[C@@H]2CO	DENV2 CPE 42 (no result: PvdQ inh, C2C12 statin)
C[C@H]1CN([C@@H](C)CO)C(=O)c2cc(C#Cc3ccccc3F)cnc2O[C@H]1CN(C)C(=O)c1ccc2c(c1)OCO2	DENV2 CPE inconclusive (no result: PvdQ inh)
CCCN1C[C@@H](C)[C@@H](OC)CN(C)C(=O)c2ccc(NC(=O)Nc3c(C)noc3C)cc2OC[C@H]1C	none (no result: PvdQ inh)
CC(C)(C)NC(=O)C(c1cccc2ccccc12)n1c(=O)c(-c2ccco2)nc2ccccc21 (centres undefined)	none (no result: PvdQ inh, miR-122 sensor, PGC1a acetyl inh, C2C12 statin)
CCOC(=O)c1sc2nc(C)nc(NCc3ccccc3OC)c2c1C	PGC1a acetyl inh 63
C[C@H]1CCCCO[C@H](CN(C)C(=O)NC2CCCCC2)[C@@H](C)CN([C@@H](C)CO)C(=O)c2cc(NS(=O)(=O)c3ccc(F)cc3)ccc2O1	DENV2 CPE 24 (no result: PvdQ inh, C2C12 statin)
O=C(O)/C=C/c1cnc[nH]1	PGC1a acetyl inh 106.0
C[C@@H]1CN([C@@H](C)CO)C(=O)c2cc(NS(=O)(=O)c3ccc(Cl)cc3)ccc2O[C@@H]1CN(C)Cc1ccc(Cl)c(Cl)c1	none (no result: PvdQ inh)
COc1ccccc1C#Cc1ccc2c(c1)[C@H]1[C@H](CCN1C(=O)c1ccncc1)[C@H](CO)N2	DENV2 CPE 36 (no result: PvdQ inh)
C[C@H](CO)N1C[C@H](C)[C@H](CN(C)CC2CCCCC2)Oc2c(NS(=O)(=O)c3cccs3)cccc2C1=O	none (no result: PvdQ inh, PGC1a acetyl inh)
COc1ccc2c3c([nH]c2c1)[C@@H](CO)N(C(=O)C1CCC1)CC31CN(Cc2nccs2)C1	none (no result: PvdQ inh, miR-122 sensor, PGC1a acetyl inh, C2C12 statin)
O=C(C[C@H]1C[C@H]2c3cc(NC(=O)C4CCC4)ccc3O[C@H]2[C@H](CO)O1)NCc1cccnc1	none (no result: PvdQ inh)
CCC(=O)Nc1ccc(NC(=S)NC(=O)c2oc3ccccc3c2C)cc1	none (no result: DENV2 CPE, C2C12 statin)
CCC(=O)Nc1ccc2c(c1)C(=O)N(C)[C@@H]1CC[C@@H](CC(=O)NC3Cc4ccccc4C3)O[C@@H]1CO2	DENV2 CPE 30.4 (no result: PvdQ inh)
CC(C)c1ccc(N(C(=O)c2snc(C(N)=O)c2N)C(C(=O)NCC2CCCO2)c2ccc(N(C)C)cc2)cc1 (centres undefined)	DENV2 CPE 31.8 (no result: C2C12 statin)
O=C(CN1CCOCC1)NCC[C@H]1CC[C@@H](NC(=O)Nc2ccc(Cl)cc2)[C@H](CO)O1	none (no result: PvdQ inh, miR-122 sensor)
Cc1ccccc1CN1CCNC(=O)C1CC(=O)O (centres undefined)	DENV2 CPE 33 (no result: C2C12 statin)
CCCNC(=O)C[C@@H]1CC[C@H]2[C@@H](COC[C@@H](O)CN2C(=O)Nc2cccc(Cl)c2)O1	none (no result: PvdQ inh)
COC(=O)C1=C(N)OC2=C(C(=O)CC(C)(C)C2)C1c1ccoc1 (centres undefined)	C2C12 statin 98 (no result: DENV2 CPE)
Cc1noc(C)c1NC(=O)N(C)C[C@@H]1OCCCC[C@@H](C)Oc2ccc(NC(=O)CCC(F)(F)F)cc2C(=O)N([C@H](C)CO)C[C@@H]1C	none (no result: PvdQ inh, C2C12 statin)
Cc1ccc(S(=O)(=O)Nc2cccc3c2O[C@@H](CN(C)C(=O)Nc2ccc4c(c2)OCO4)[C@@H](C)CN([C@H](C)CO)C3=O)cc1	DENV2 CPE 22 (no result: PvdQ inh)
COc1cc(OC)c(C2=NOC(C(=O)N3CCCc4ccccc43)C2)cc1Cl (centres undefined)	C2C12 statin 134.9 (no result: DENV2 CPE)
C[C@@H]1CCCCO[C@H](CN(C)C(=O)Nc2ccc3c(c2)OCO3)[C@H](C)CN([C@@H](C)CO)C(=O)c2cc(NS(=O)(=O)c3ccc(F)cc3)ccc2O1	C2C12 statin 92 (no result: PvdQ inh)
CCCNC(=O)[C@@]1(C)c2ccccc2C(=O)N(Cc2ccccc2)[C@H]1c1ccc(CO)cc1	none (no result: PvdQ inh, miR-122 sensor, C2C12 statin)
COCC#Cc1cnc2c(c1)C(=O)N([C@H](C)CO)C[C@H](C)[C@H](CN(C)Cc1ccc(F)cc1)O2	none (no result: PvdQ inh)
CCOC(=O)c1c(NC(=O)c2ccccc2N(C)S(=O)(=O)c2ccccc2)sc2c1CCCC2	miR-122 sensor 162 (no result: PGC1a acetyl inh, C2C12 statin)
COCC(=O)N1CC(=O)N2[C@H](C1)[C@@H](c1ccc(Br)cc1)[C@@H]2CO	none (no result: PvdQ inh, miR-122 sensor, C2C12 statin)
COC(=O)CSc1nnc(-c2ccc(NS(=O)(=O)c3ccccc3)cc2)o1	none (no result: DENV2 CPE)
C[C@H](CO)N1C[C@H](C)[C@H](CN(C)C(=O)Nc2ccccc2)OCCCC[C@H](C)Oc2ccc(NC(=O)Nc3cccc4ccccc34)cc2C1=O	none (no result: PvdQ inh, C2C12 statin)
C[C@H](CO)N1C[C@H](C)[C@H](CN(C)C(=O)Nc2ccccc2)Oc2ncc(-c3cc4ccccc4o3)cc2C1=O	C2C12 statin 92 (no result: PvdQ inh)
C[C@@H]1CN([C@H](C)CO)C(=O)Cc2cc(NC(=O)c3ccncc3)ccc2O[C@@H]1CN(C)CC1CCCCC1	none (no result: PvdQ inh)
CC(C)(C)C(=O)C1=C(O)C(=O)N(Cc2ccccc2)C1c1ccccc1F (centres undefined)	DENV2 CPE inconclusive, miR-122 sensor 238.7
O=C(COC(=O)c1n[nH]c2ccccc12)NC(=O)NCc1ccco1	C2C12 statin 73 (no result: DENV2 CPE)
C[C@@H]1CCCCO[C@H](CN(C)C(=O)CCC(F)(F)F)[C@H](C)CN([C@H](C)CO)C(=O)c2cc(NC(=O)Cc3ccccc3)ccc2O1	none (no result: PvdQ inh, C2C12 statin)
N#C[C@H]1[C@@H](c2ccc(C3=CCCC3)cc2)[C@@H](CO)N1C(=O)c1ccccn1	none (no result: PvdQ inh, miR-122 sensor)
COc1ccc(-c2nc3c4ccccc4ccn3c2Cc2ccc(C)cc2)cc1OC	none (no result: PvdQ inh)
O=C(Nc1cc(F)ccc1F)N1CCCCN2[C@H](CO)[C@H](c3ccc(-c4ccccc4)cc3)[C@@H]2C1	none (no result: PvdQ inh, C2C12 statin)
OCCNCCCCOc1cccc(Br)c1	DENV2 CPE 39 (no result: miR-122 sensor, PGC1a acetyl inh, C2C12 statin)
CCNc1nc(SCc2ccccc2)nc(N2CCOCC2)n1	C2C12 statin 99 (no result: DENV2 CPE)
Cc1ccc(S(=O)(=O)NCC(=O)OCC(=O)c2ccc(Br)s2)cc1	none (no result: DENV2 CPE)
C[C@H](CO)N1C[C@H](C)[C@@H](CN(C)C(=O)Nc2ccccc2)Oc2ncc(C#CC3CC3)cc2C1=O	none (no result: PvdQ inh)

High-throughput results from PubChem BioAssay.
